According to PubChem BioAssay (EPA / NIEHS):
The source made the active and inactive calls. How the source made its calls: active means hit-call score of the fitted dose curve at least 0.9, where 1 is the maximum; inactive means score below 0.9.

System: SRY-box transcription factor 2 (SOX2) Protein Expression, Deisenroth Lab, SOX2 (gene 6657)
Test: CCTE_Deisenroth_DEVTOX-GLR_legacy_Sox2: (Legacy) CCTE's DevTox GLR-Endo Assay Evaluation of SRY-box transcription factor 2 (SOX2) Protein Expression, Deisenroth Lab (AID 2284346)
Method in brief: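 Percent Sox2-positive cells was scored by high-content imaging of 5 fields per well. Positivity cutoff was 5x BMAD over the directed endoderm control, and the DMSO median was subtracted. Cells were RUES2-GLR, dosed twice at 24-h intervals over 48 h of differentiation (1 nM-200 uM).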

| SMILES | outcome |
| --- | --- |
| C=CC(N)=O | inactive |
| CC1=C2C[C@H]3[C@@H](CC=C4C[C@@H](O)CC[C@@]43C)[C@@H]2CC[C@]12O[C@@H]1C[C@H](C)CN[C@H]1[C@H]2C | inactive |
